The list is not random: actives were taken first. Their share in the collection is about 11%.
MCF10A rereplic = A quantitative high throughput screen for small molecules that induce DNA re-replication in MCF 10a normal breast cells; MCF 10A DNA re-replication, Hoechst nuclear intensity, 48 h; Potency, µM (doses to about 46.1 µM), for the others: top-dose activity, positive = re-replication, actives largely listed as activators; 350,000 compounds, 2.9% hits; also: potency is read from the fitted curve at half-maximal effect; % of control where 0% means no effect; nearly all actives have a fitted effect of over 50% in size
Gal4-VP16 FLuc = VP16 counterscreen qHTS for inhibitors of ROR gamma transcriptional activity. Drosophila S2 Gal4-VP16 UAS-luciferase, luminescence, 20 h. Potency, µM (titrated, usually from 53.6 µM), without a hit: at the highest dose activity, negative = inhibition, hits mostly inhibitors. 310,000 compounds, 3.5% hits;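 also: Gal4-VP16 expression switched on by copper sulfate through the metallothionein promoter; potency is read from the fitted curve at half-maximal effect; % is scaled to controls: 0 for no effect and ±100 for the full control effect; nearly all actives have a fitted effect of over 50% in size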
SW480 rerep = A quantitative high throughput screen for small molecules that induce DNA re-replication in SW480 colon adenocarcinoma cells; 340,000 compounds, 1.8% hits; SW480 DNA re-replication, Hoechst DNA content imaging, 48 h; Potency, µM (titrated, usually from 46.1 µM), for the others: top-dose re-replication activation, actives largely listed as activators; also: potency is read from the fitted curve at half-maximal effect; % of control where 0% means no effect; nearly all actives have a fitted effect of over 55% in size
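Cells (250 per well) received 23 nL compound or DMSO by pin tool and were kept 48 hr at 37 C, 5% CO2. Nuclei were then stained with Hoechst for 40 min and scanned for DNA content.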
IL1B secr inh = qHTS for Inhibitors of Inflammasome Signaling: IL-1-beta AlphaLISA Primary Screen; THP-1 LPS/ATP IL-1B secretion, AlphaLISA, 16 h; hits give low values; activity change, % at 57.5 µM; 360,000 compounds, 4.7% hits; in the data active = activity change below about -50%; inconclusive = mostly about -30% to -49%; also: % is scaled to controls: 0 for no effect and ±100 for the full control effect
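Secreted IL-1B measured by AlphaLISA bead assay after 16 h compound exposure of THP-1 cells; compounds (final up to 57.5 uM) added 1 h before LPS (250 ng/mL) and ATP (1.25 mM) stimulation; lower signal means less secretion.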
RORgamma inh = qHTS for inhibitors of ROR gamma transcriptional activity. AID 2551, 2010. Drosophila S2 Gal4-RORgamma UAS-luciferase reporter, 20 h. Nuclear receptor ROR-gamma (Mus musculus), P51450. Potency, µM (top dose mostly 53.6 µM), without a hit: at the top dose activity change, negative = inhibition, most hits filed as inhibitors. 310,000 compounds, 5.4% hits; also: potency is read from the fitted curve at half-maximal effect; % is scaled to controls: 0 for no effect and ±100 for the full control effect; nearly all actives have a fitted effect of over 60% in size
Target sequence (P51450 whole entry, looked up, the tested form may be a part): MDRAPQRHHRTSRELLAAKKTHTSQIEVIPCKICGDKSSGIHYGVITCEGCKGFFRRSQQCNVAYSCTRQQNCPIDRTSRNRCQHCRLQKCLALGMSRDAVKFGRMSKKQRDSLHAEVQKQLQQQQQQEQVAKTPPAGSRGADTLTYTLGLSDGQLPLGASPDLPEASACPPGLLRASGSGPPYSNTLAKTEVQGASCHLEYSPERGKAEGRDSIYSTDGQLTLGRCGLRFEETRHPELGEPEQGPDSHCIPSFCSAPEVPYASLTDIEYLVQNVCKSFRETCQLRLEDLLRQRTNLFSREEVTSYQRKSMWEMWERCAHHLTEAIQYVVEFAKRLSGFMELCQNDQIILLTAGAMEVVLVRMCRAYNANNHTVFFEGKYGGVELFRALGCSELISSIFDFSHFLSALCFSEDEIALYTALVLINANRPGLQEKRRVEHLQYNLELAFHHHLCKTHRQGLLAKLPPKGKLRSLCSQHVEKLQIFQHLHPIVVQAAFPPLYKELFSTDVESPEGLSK
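ROR gamma transcriptional activity was tracked as Gal4-UAS luciferase output in stably transfected Drosophila Schneider cells, with compound added 1 hr before 700 uM copper sulfate induction and a 20 hr ambient-temperature incubation.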
The depositor's hits bear a star; i = inactive; ? = inconclusive; . = no result given; [ ] = remark or other dose. Unless noted, calls follow the shape of the dose curve; as a rule, active = well fitted curve in the direction sought with a large enough effect; inconclusive = small, poorly fitted or top-dose-only effect, or another doubt; inactive = no such curve, though single readings can be large; an effect the other way counts as inactive or inconclusive.

SMILES | MCF10A rereplic | Gal4-VP16 FLuc | SW480 rerep | IL1B secr inh | RORgamma inh
Cc1ccccc1CS(=O)(=O)c1cnc2ccccc2n1 | 18µM* | 17% | ? | -119* | -35%
CN1CCN(c2ccc3c(c2)OC[C@@H](Cc2ccccc2)NS3(=O)=O)CC1 | . | . | . | 0 | .
Cc1ccc(Sc2c([N+](=O)[O-])c(=O)n(C)c3ccccc23)cc1 | 5.8µM* | 7.1µM* | 4% | 3 | 11µM*
N#Cc1c(C(F)(F)F)cc(-c2ccc(F)cc2)[nH]c1=O | 21µM* | -5% | 452% | 91 | ?
Cc1ccc(OCCNC(=O)c2cccc(S(=O)(=O)NCc3ccccc3)c2)cc1 | 6.5µM* | . | 6.5µM* | 13 | .
O=C(Nc1cnccn1)c1cccc(C(F)(F)F)c1 | -10% | 11% | -7% | -18 | ?
CN1CCC(N(C)S(=O)(=O)c2ccc(NC(=O)COc3ccc(Br)cc3Cl)cc2)CC1 | ? | . | -30% | -63* | .
CNc1cncc(-c2cccc(C(=O)NC3CC3)c2)n1 | . | . | . | -14 | .
Cc1ccsc1/C=N\NC(=O)Cn1nnc2ccccc21 | ? | ? | 18µM* | 12 | 14µM*
Cc1ccc(NC(=O)CCC(=O)c2cccs2)c(Br)c1 | 1% | 9% | -3% | -9 | -4%
CC(=O)c1cccc(NC(=S)NC(=O)c2ccc(C)cc2)c1 | -7% | 13µM* | -2% | -7 | 10µM*
NC1=NN=C(N2N=C(c3ccccc3)CC2(O)C(F)(F)F)n2ncnc2C1 (stereo not given) | 2% | ? | -2% | -3 | 13µM*
COCCNC(=O)C[C@@H]1C[C@H]2c3cc(NC(=O)Nc4ccc(F)cc4)ccc3O[C@H]2[C@H](CO)O1 | . | . | . | 3 | .
COc1ccc(NC(=O)NNC(=O)C(C)Oc2ccc3ccccc3c2)cc1OC (stereo not given) | 0% | 5% | -4% | i | -17%
COc1ccc(C(C(=O)NC(C)(C)C)n2c(-c3ccc(-c4ccccc4)cc3)nc3ccccc32)cc1 (stereo not given) | . | . | . | 8 | .
COc1ccc([C@]23Cc4ccccc4C(O2)C2=C(O3)C(=O)c3ccccc3C2=O)cc1 | . | -12%[10 µM] | . | . | 0%[10 µM]
O=C(NCC1CCCCC1)c1cc(-c2cc(F)ccc2OCC2CCCO2)n[nH]1 (stereo not given) | . | . | . | -56* | .
COCCCNC(=O)c1cc2c(-c3cccc(OC)c3)nn(C)c2s1 | 29% | -14% | ? | -2 | 13%
COc1ccc(C(=O)Nc2nnc(S(=O)(=O)Cc3ccccc3)s2)cc1 | -3% | 0% | 0% | 12 | -10%
O=C(N/N=C/C=C/c1ccccc1)c1ccccc1Br | -4% | ? | -2% | -9 | 3.2µM*
CCOC(=O)C1=C(C)C/C(=N\NC(=O)c2ccccc2O)CC1 | 24% | 10µM* | 18µM* | 1 | 5µM*
CSc1cccc(NC(=O)COc2cccc3ccccc23)c1 | ? | 6% | 4% | -14 | 5%
Cc1ccc(C(=O)NCC(=O)NCc2ccc(Cl)cc2)s1 | 11% | . | -4% | 26 | .
CC(=O)N(C1=C(N2CCOCC2)C(=O)c2ccccc2C1=O)c1ccc(C(=O)O)cc1 | ? | 11µM* | 4.1µM* | 18 | ?
O=C(/C=C\c1ccc2c(c1)OCO2)CC1(O)C(=O)Nc2ccccc21 (stereo not given) | ? | 8% | ? | -101* | 0%
COc1ccc(-c2cn3cc(C(=O)NN)ccc3n2)cc1 | -1% | 10µM* | -10% | -2 | ?

Compound activity from PubChem BioAssay.
